Results as given in PubChem BioAssay AID434931 (National Center for Advancing Translational Sciences (NCATS), 2010).
Where “and” joins values, the source holds several entries; their conditions need not be identical. Identical values can stand only once. Results filed as inconclusive are left out. Calls of active or inactive are those of the source. Calls follow the shape of the dose curve; as a rule, active = well fitted inhibition curve with a large enough effect; inconclusive = small, poorly fitted or top-dose-only effect, or another doubt; inactive = no such curve, though single readings can be large or run the other way.

molecular target: Neuropeptide S receptor (Homo sapiens) (UniProt Q6W5P4); test: Confirmation Concentration-Response Assay for Antagonists of the Neuropeptide S Receptor: Robust Characterization of Calcium Signal Transduction; details: CHO-NPSR cells, NPS-induced calcium fluorescence (FDSS); series mostly up to 31.6 µM
Description: NIH Chemical Genomics Center [NCGC] NIH Molecular Libraries Probe Production centers Network [MLPCN] MLPCN Grant: X01-DA026210-01 Assay Submitter (PI): Heilig, Markus Alexander NCGC Assay Overview: Neuropeptide S receptor (NPSR), previously known as GPR154, is a recently de-orphanized G protein coupled receptor. Its endogenous ligand is the 20 amino acids peptide Neuropeptide S (NPS). […] NPS and its receptor are found in various tissues. Specifically they are highly expressed in brain areas that have been implicated in modulation of arousal, stress and anxiety. Central administration of NPS in mice produces an unusual profile of activity by inducing wakefulness and arousal, while at the same time suppressing anxiety. Therefore, NPSR may represent a novel drug target for the treatment of sleep and anxiety disorders. To identify NPSR antagonists, we developed a cell-based assay with transfected NPS receptor. NPS can stimulate the production of cAMP as well as release intracellular calcium in Chinese hamster ovary cells stably expressing NPS receptor. This change in intracellular calcium can be detected using a calcium indicator dye on a calcium imaging plate reader system (FDSS). This particular assay uses a high density of sampling across concentration-response space to establish more confidence estimates of potency.
NCGC Assay Protocol Summary: A Chinese hamster ovary (CHO) cell line stably expressing the NPS receptor (CHO-NPSR) was obtained from Dr. Heilig lab at NIAAA and maintained in F-12 Kaighn's media (Invitrogen, Carlsbad, CA, 21127) supplemented with 10 % FBS, 100 units/ml penicillin, 100 ug/ml streptomycin and 250 ug/ml geneticin at 37C, 5% CO2 in a humidified atmosphere. Before the assay, aliquots of cells were frozen and stored at -135C. The assay was performed on a FDSS-7000 kinetic plate reader in 1536-well format. For both agonist (1-220s) and antagonist (221-400s) phases, the maximums of kinetic fluorescence responses were converted separately into text files using the instrument's software data export utility. Data for agonist response were normalized to the controls for basal activity (DMSO only) and 100% activation (NPS). […] AC50 values were determined from concentration-response data modeled with the standard Hill equation. NPS 1536-well FDSS assay protocol: (1) Frozen CHO-NPSR cells were thaw, washed once with fresh media and resuspended in F-12 Kaighn's media supplemented with 10 % FBS, 100 units/ml penicillin and 100 ug/ml streptomycin. Cells were plated at 3 ul/well (1200 cells) to black, clear-bottom, tissue-culture treated 1536-well plates, and then cultured at 37C, 5 % CO2 for 16 to 30 hours. (2) Add 3 ul of calcium dye (from High Performance PBX Calcium Assay Kit, BD Biosciences). The calcium dye was prepared according to the manufactory's instruction. (3) Incubation at 37C, 5 % CO2 for 60 to 120 min. (4) Load plates to FDSS-7000. The following steps were performed on FDSS-7000. (5) Record fluorescent background (Ex 480 nm, Em 520-560 nm) for 10 s. (6) Add 23 nl/well of compound in DMSO solution. The final titration for each compound was between 0.6 nM and 46 uM. Record agonist response for 210 s. (7) Add 2 ul of stimulation reagent (1X HBSS buffer, 0.1% BSA, 60 nM NPS). Record antagonist response for 140 s. Keywords: MLSMR, MLPCN, NIH Roadmap, qHTS, NCGC, NPS, Neuropeptide S Antagonists

Chain of Neuropeptide S receptor (Homo sapiens) (Q6W5P4 whole entry, looked up): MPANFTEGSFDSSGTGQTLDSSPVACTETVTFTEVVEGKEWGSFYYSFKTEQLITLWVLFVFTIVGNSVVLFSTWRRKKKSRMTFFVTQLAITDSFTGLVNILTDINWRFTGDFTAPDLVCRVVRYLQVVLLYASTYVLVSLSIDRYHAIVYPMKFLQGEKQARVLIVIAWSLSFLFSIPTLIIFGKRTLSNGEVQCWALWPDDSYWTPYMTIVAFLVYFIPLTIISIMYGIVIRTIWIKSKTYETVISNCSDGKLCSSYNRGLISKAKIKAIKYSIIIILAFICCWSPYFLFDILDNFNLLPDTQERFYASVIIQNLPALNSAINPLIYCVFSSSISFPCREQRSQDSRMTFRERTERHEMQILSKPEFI

Potency, inactive:
COc1ccc(C2c3c(nc(Cc4ccccc4)[nH]c3=O)Oc3ccc4ccccc4c32)cc1OC (centres undefined), COc1ccc(C2c3c(nc(C)[nH]c3=O)Oc3ccc4ccccc4c32)cc1OC (centres undefined), N=c1c2c(ccn1CCCCc1ccccc1)Oc1ccc3ccccc3c1C2c1ccccc1 (centres undefined), CC(C)(C)OC(=O)Nc1ncnc2c1C(c1ccccc1)c1c(ccc3ccccc13)O2 (centres undefined), COc1ccc(C2c3c(nc(CCCc4ccccc4)[nH]c3=O)Oc3ccc4ccccc4c32)cc1OC (centres undefined)

Potency, active:
COc1cccc(C2c3c(ncn(-c4ccccc4-c4ccccc4)c3=N)Oc3ccc4ccccc4c32)c1 (centres undefined) 8.74 µM, COc1cccc(C2c3c(ncn(-c4cccc(Br)c4)c3=N)Oc3ccc4ccccc4c32)c1 (centres undefined) 2.46 µM, COc1cccc(C2c3c(ncn(-c4ccccc4)c3=N)Oc3ccc4ccccc4c32)c1OC (centres undefined) 0.981 µM, COc1cccc(C2c3c(ncn(-c4ccccc4C#N)c3=N)Oc3ccc4ccccc4c32)c1 (centres undefined) 3.1 µM, COc1cccc(C2c3c(ncn(-c4ccncc4)c3=N)Oc3ccc4ccccc4c32)c1 (centres undefined) 3.91 µM, COc1cccc(C2c3c(ncn(-c4cccc(Cl)c4)c3=N)Oc3ccc4ccccc4c32)c1 (centres undefined) 4.38 µM, COc1cccc(C2c3c(ncn(-c4ccccc4C(C)(C)C)c3=N)Oc3ccc4ccccc4c32)c1 (centres undefined) 1.74 µM, COc1cccc(C2c3c(ncn(-c4ccc(C(C)(C)C)cc4)c3=N)Oc3ccc4ccccc4c32)c1 (centres undefined) 1.24 µM, COc1ccc(C2c3c(n(CCCc4ccccc4)cnc3=N)Oc3ccc4ccccc4c32)cc1OC (centres undefined) 4.92 µM, COc1cccc(C2c3c(ncn(-c4cccnc4)c3=N)Oc3ccc4ccccc4c32)c1 (centres undefined) 1.74 µM, COc1cccc(C2c3c(ncn(-c4ccccc4C)c3=N)Oc3ccc4ccccc4c32)c1 (centres undefined) 5.52 µM, CCOC(=O)c1ccc(-n2cnc3c(c2=N)C(c2cccc(OC)c2)c2c(ccc4ccccc24)O3)cc1 (centres undefined) 2.46 µM, COc1cccc(C2c3c(ncn(-c4ccccc4OC)c3=N)Oc3ccc4ccccc4c32)c1 (centres undefined) 1.24 µM, O=C(c1ccccc1)N(C(=O)c1ccccc1)c1ncnc2c1C(c1ccccc1)c1c(ccc3ccccc13)O2 (centres undefined) 0.438 µM, COc1cccc(C2c3c(ncn(-c4ccc(F)cc4)c3=N)Oc3ccc4ccccc4c32)c1 (centres undefined) 2.2 µM, Cc1nc2ccccn2c1C(O)(c1ccccc1)c1ccccc1 11.3 µM, N#CC1=C(NC=NCc2ccccc2)Oc2ccc3ccccc3c2C1c1ccccc1 (centres undefined) 0.779 µM, N=c1c2c(ncn1-c1ccccc1)Oc1ccc3ccccc3c1C2c1ccc2c(c1)OCCO2 (centres undefined) 0.276 µM, COc1ccc(C2c3ccc4ccccc4c3Oc3ncn(CCN4CCOCC4)c(=N)c32)cc1OC (centres undefined) 3.48 µM, COc1ccccc1C1c2c(ncn(-c3ccccc3)c2=N)Oc2ccc3ccccc3c21 (centres undefined) 4.92 µM, COc1cccc(C2c3c(ncn(-c4ccc(Br)cc4)c3=N)Oc3ccc4ccccc4c32)c1 (centres undefined) 3.1 µM, N=c1c2c(ncn1-c1ccccc1)Oc1ccc3ccccc3c1C2c1ccc2c(c1)CCO2 (centres undefined) 0.124 µM, COc1cccc(C2c3c(ncn(-c4ccccc4)c3=N)Oc3ccc4ccccc4c32)c1 (centres undefined) 1.55 µM and 139 nM, CCOC(=O)CCCC(=O)Nc1ncnc2c1C(c1ccccc1)c1c(ccc3ccccc13)O2 (centres undefined) 2.2 µM
